# Data reported in PubChem BioAssay (NCATS).
# Inconclusive results are not listed. Entries that show only a call come without a potency. Unmarked numbers belong to inactive results. Activity calls are given as the source filed them. Calls come from the whole dose curve; as a rule, active = well fitted inhibition curve with a large enough effect; inconclusive = small, poorly fitted or top-dose-only effect; inactive = flat fitted curve, though single readings scatter. Where a SMILES comes first, the peptide text is derived from it. Bridges are numbered along the chain shown (N, C = ends).
# Assays:
# [1] = molecular target: Glutathione peroxidase 1 (Homo sapiens) (UniProt P07203); experiment: Primary qHTS Assay for Inhibitors of Recombinant Selenoprotein Glutathione Peroxidase 1 (GPX1) (AID 1845191)
# How it was run: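 NADPH consumption tracked by fluorescence at 340/450 nm between t=0 and t=15 min, room temperature. Final mix: 10 nM GPX1, 100 nM glutathione reductase, 1 mM GSH, 0.5 mM NADPH, 0.5 mM cumene hydroperoxide, 0.01% BSA; 30 min compound–enzyme preincubation.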
# [2] = molecular target: Phospholipid hydroperoxide glutathione peroxidase GPX4 (Homo sapiens) (UniProt P36969); experiment: Primary qHTS Assay for Inhibitors of Recombinant Selenoprotein Glutathione Peroxidase 4 (GPX4) (AID 1845192); for activity change, negative = inhibition: series mostly up to about 50 µM
# How it was run: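 NADPH consumption followed by fluorescence at 340/450 nm, t=0 and after 15 min at room temperature. Reaction started with cumene hydroperoxide (0.5 mM final) after 30 min compound–GPX4 preincubation; final 200 nM GPX4, 100 nM GR, 1 mM GSH, 0.5 mM NADPH.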
# Note: nearly all actives have a fitted effect of over 65% in size.
# Potency is the fitted concentration of half-maximal effect.
# Chain of Glutathione peroxidase 1 (Homo sapiens) (P07203 whole entry, looked up): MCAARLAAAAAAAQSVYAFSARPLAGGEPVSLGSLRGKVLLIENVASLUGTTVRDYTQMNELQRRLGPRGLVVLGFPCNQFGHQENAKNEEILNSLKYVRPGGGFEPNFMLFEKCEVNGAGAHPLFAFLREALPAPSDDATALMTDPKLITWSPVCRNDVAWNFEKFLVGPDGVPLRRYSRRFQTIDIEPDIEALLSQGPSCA
# Chain of Phospholipid hydroperoxide glutathione peroxidase GPX4 (Homo sapiens) (P36969 whole entry, looked up): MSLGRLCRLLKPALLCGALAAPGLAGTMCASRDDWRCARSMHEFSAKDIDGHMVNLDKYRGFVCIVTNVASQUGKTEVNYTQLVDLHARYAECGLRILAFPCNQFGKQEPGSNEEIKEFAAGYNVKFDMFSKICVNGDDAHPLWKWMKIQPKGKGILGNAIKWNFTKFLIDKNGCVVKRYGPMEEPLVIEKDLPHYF
smiles,measurement,setting,value
NCCCNCCCCNC(=O)C(O)NC(=O)CCCCCCN=C(N)N (centres undefined),Potency,[1],inactive
same,Potency,[2],inactive
CN=C(NC)NCc1ccccc1,Potency,[1],inactive
same,Potency,[2],inactive
CNC[C@@H]1CC[C@@H](N)[C@@H](O[C@H]2[C@H](O)[C@@H](O[C@H]3OC[C@](C)(O)[C@H](NC)[C@H]3O)[C@H](N)C[C@@H]2N)O1,Potency,[1],inactive
same,Potency,[2],inactive
CC(CC(c1ccccc1)c1ccccc1)NC(C)(C)C (centres undefined),Potency,[1],inactive
same,Potency,[2],inactive
O=S(O)CNc1ccc(S(=O)(=O)c2ccc(NCS(=O)O)cc2)cc1,Potency,[1],inactive
same,Potency,[2],inactive
C[N+](C)(CCCCCC[N+](C)(C)C1c2ccccc2-c2ccccc21)C1c2ccccc2-c2ccccc21,Potency,[1],inactive
same,Potency,[2],inactive
O=C(Cc1cccc(OC(F)(F)F)c1)Nc1ccc(CCCCc2nnc(NC(=O)Cc3ccccn3)s2)nn1,Potency,[1],inactive
same,Potency,[2],inactive
CCCCCCCCCCCCCCCCCC(=O)OCCO,Potency,[1],inactive
same,Potency,[2],inactive
C/C(=C(/CCO)SSCC1CCCO1)N(C=O)Cc1cnc(C)nc1N (centres undefined),Potency,[1],inactive
same,Potency,[2],inactive
O=C(O)c1cc2ccccc2c(Cc2c(O)c(C(=O)O)cc3ccccc23)c1O,Potency,[1],inactive
same,Potency,[2],inactive
CN1CC(O)c2cc(N=NC(N)=O)c(O)cc21 (centres undefined),Potency,[1],inactive
same,Potency,[2],inactive
O=C1C(c2[nH]c3ccc(S(=O)(=O)O)cc3c2O)=Nc2ccc(S(=O)(=O)O)cc21,Potency,[1],inactive
same,Potency,[2],inactive
CCCOc1ccc2nc(NC(=O)OC)sc2c1,Potency,[1],inactive
same,Potency,[2],inactive
CCCN(CC)C(CC)C(=O)Nc1c(C)cccc1C (centres undefined),Potency,[1],inactive
same,Potency,[2],inactive
CCCCCCCC(=O)CC[C@@H]1[C@@H](C/C=C\CCCC(=O)OC(C)C)[C@@H](O)C[C@H]1O,Potency,[1],inactive
same,Potency,[2],inactive
CCCCc1cc2c(=O)c(C(=O)OC)c[nH]c2cc1OCc1ccccc1,Potency,[1],inactive
same,Potency,[2],inactive
C=C1CC2C3CCC4=CC(=O)C=C[C@]4(C)[C@@]3(F)[C@@H](O)C[C@]2(C)[C@@]1(O)C(=O)COC(C)=O (some centres undefined),Potency,[1],inactive
same,Potency,[2],inactive
OC(CN1CCCCC1)c1cc(-c2ccccc2)on1 (centres undefined),Potency,[1],inactive
same,Potency,[2],inactive
CCC(C)C(C(=O)OCC[N+](C)(CC)CC)c1ccccc1 (centres undefined),Potency,[1],inactive
same,Potency,[2],inactive
CCOC(=O)[C@@]1(CCCCCCOc2ccc(Cl)cc2)CO1,Potency,[1],inactive
same,Potency,[2],inactive
CON=C1C[C@]2(C[C@@H]3C[C@@H](C/C=C(\C)C[C@@H](C)/C=C/C=C4\CO[C@@H]5[C@H](O)C(C)=C[C@@H](C(=O)O3)[C@]45O)O2)O[C@H](/C(C)=C/C(C)C)[C@H]1C,Potency,[1],inactive
same,Potency,[2],inactive
C[C@H]1C[C@@H]2[C@H]([C@@H](O)C[C@@]3(C)[C@H]2CC[C@]3(O)C(=O)COC(=O)CCC(=O)O)[C@@]2(C)C=CC(=O)C=C12,Potency,[1],inactive
same,Potency,[2],inactive
O=P(O)(O)OC(CO)CO,Potency,[1],inactive
same,Potency,[2],inactive
Cc1c(N)nc(C(CC(N)=O)NCC(N)C(N)=O)nc1C(=O)NC(C(=O)NC(C)C(O)C(C)C(=O)NC(C(=O)NCCc1nc(-c2nc(C(=O)NCCCN[C@@H](C)c3ccccc3)cs2)cs1)C(C)O)C(O[C@@H]1O[C@@H](CO)[C@@H](O)[C@H](O)[C@@H]1O[C@H]1O[C@H](CO)[C@@H](O)[C@H](OC(N)=O)[C@@H]1O)c1cnc[nH]1 (some centres undefined),Potency,[1],inactive
same,Potency,[2],inactive
CCOC(=O)[C@H](CCc1ccccc1)N[C@H]1CCCN2CCC[C@@H](C(=O)O)N2C1=O,Potency,[1],inactive
same,Potency,[2],inactive
CC(=O)O[C@H]1C[C@@H]2CC[C@@H]3[C@H](CC[C@@]4(C)[C@H]3C[C@H](N3CC[N+](C)(C)CC3)[C@@H]4OC(C)=O)[C@@]2(C)C[C@@H]1N1CC[N+](C)(C)CC1,Potency,[1],inactive
same,Potency,[2],inactive
CC(=O)OCC(=O)[C@@]1(O)[C@H](C)C[C@H]2[C@@H]3C[C@H](F)C4=CC(=O)C=C[C@]4(C)[C@H]3[C@@H](O)C[C@@]21C,Potency,[1],inactive
same,Potency,[2],inactive
CCCCCCCCCCCCCCCC(=O)OCCC1CCN(CCCN2c3ccccc3Sc3ccc(S(=O)(=O)N(C)C)cc32)CC1,Potency,[1],inactive
same,Potency,[2],inactive
CC1(S(=O)(=O)O)CC(=O)c2ccccc2C1=O (centres undefined),Potency,[1],2020 nM (active)
same,Potency,[2],891 nM (active)
CCCCCCCCCCCCCCCCCC(=O)[O][Al],"activity, negative = inhibition",[1],-27.3% [at 4.49 µM]
same,"activity change, negative = inhibition",[2],-12.8% [at 4.52 µM]
CC(=O)O[C@H]1CC[C@@]2(C)C(=CC[C@H]3[C@@H]4CC[C@H](C(C)=O)[C@@]4(C)CC[C@@H]32)C1,Potency,[1],inactive
same,Potency,[2],inactive
CCCCC(=O)O,Potency,[1],inactive
same,Potency,[2],inactive
CN[C@@H]1CCc2[nH]c3ccc(C(N)=O)cc3c2C1,Potency,[1],inactive
same,Potency,[2],inactive
CC#CCC(C)[C@H](O)/C=C/[C@@H]1[C@H]2c3cccc(CCCC(=O)O)c3O[C@H]2C[C@H]1O (some centres undefined),Potency,[1],inactive
same,Potency,[2],inactive
NCCCC[C@H](NC(=O)[C@@H]1CCCN1C(=O)[C@@H]1CSSC[C@H](NC(=O)CNC(=O)CNC(=O)CN)C(=O)N[C@@H](Cc2ccc(O)cc2)C(=O)N[C@@H](Cc2ccccc2)C(=O)N[C@@H](CCC(N)=O)C(=O)N[C@@H](CC(N)=O)C(=O)N1)C(=O)NCC(N)=O (H-GGGCYFQNCPKG-NH2; disulfide 4-9),Potency,[1],inactive
same,Potency,[2],inactive
O=P(O)(O)C(Sc1ccc(Cl)cc1)P(=O)(O)O,"activity, negative = inhibition",[1],3.51% [at 0.4 µM]
same,outcome,[2],inactive [at 0.409 µM]
O=C(Cn1c(=O)sc2ccc(Cl)cc21)N1CCN(CCO)CC1,Potency,[1],inactive
same,Potency,[2],inactive
